# Data from PubChem BioAssay AID1159580 (chemical genetic matrix, 2015).
# Hit rate of the full screen: of about 5,500 compounds, about 2,000 (36%) were called active. Not shown: some 18% with an inconclusive outcome. The list shows a part of the results. Values without a mark were called inactive. Rule as the data show it: active = normalized growth mostly below about 0.91 (no sharp cut-off); inconclusive = no clear call, values can overlap the other calls; inactive = mostly above about 0.92.
# Experiment: chemical genetic growth profiling, strain panel (AID 1159580);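 also: tested at 20 µM; growth read once vehicle control cultures reached saturation at 30 °C; 1 = growth at the plate median or of vehicle wells; lower values mean less growth of the strain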
# Details: growth OD
smiles,measurement,setting,value
COc1ccc(C[C@H]2NC[C@H](O)[C@H]2OC(C)=O)cc1,normalized growth,"S. cerevisiae deletion strains, locus YKL009W, strain mrt4, stronger effect = lower value",0.966
same,normalized growth,"S. cerevisiae deletion strains, locus YKL068W, stronger effect = lower value",0.998
same,normalized growth,"S. cerevisiae deletion strains, locus YKL085W, strain MDH1 (second series), stronger effect = lower value",1.01
same,normalized growth,"S. cerevisiae deletion strains, locus YKL085W, strain MDH1, stronger effect = lower value",1.01
same,normalized growth,"S. cerevisiae deletion strains, locus YKL160W, strain elf1, stronger effect = lower value",0.776 (active)
same,normalized growth,"S. cerevisiae deletion strains, locus YKL190W, strain CNB1, stronger effect = lower value",0.206 (active)
same,normalized growth,"S. cerevisiae deletion strains, locus YKR001C, strain vps1, stronger effect = lower value",0.367 (active)
same,normalized growth,"S. cerevisiae deletion strains, locus YKR026C, strain gcn3, stronger effect = lower value",0.985
same,normalized growth,"S. cerevisiae deletion strains, locus YKR091W, strain srl3, stronger effect = lower value",1
same,normalized growth,"S. cerevisiae deletion strains, locus YLL001W, strain dnm1, stronger effect = lower value",0.884 (active)
same,normalized growth,"S. cerevisiae deletion strains, locus YLL026W, stronger effect = lower value",0.807 (active)
same,normalized growth,"S. cerevisiae deletion strains, locus YLL041C, strain sdh2, stronger effect = lower value",0.986
same,normalized growth,"S. cerevisiae deletion strains, locus YLR027C, strain aat2, stronger effect = lower value",0.659 (active)
same,normalized growth,"S. cerevisiae deletion strains, locus YLR039C, strain RIC1, stronger effect = lower value",0.567 (active)
same,normalized growth,"S. cerevisiae deletion strains, locus YLR058C, strain SHM2, stronger effect = lower value",0.61 (active)
same,normalized growth,"S. cerevisiae deletion strains, locus YLR102C, strain apc9, stronger effect = lower value",1.01
same,normalized growth,"S. cerevisiae deletion strains, locus YLR113W, strain HOG1, stronger effect = lower value",0.977
same,normalized growth,"S. cerevisiae deletion strains, locus YLR221C, strain rsa3, stronger effect = lower value",0.853 (active)
same,normalized growth,"S. cerevisiae deletion strains, locus YLR258W, strain gsy2, stronger effect = lower value",0.734 (active)
same,normalized growth,"S. cerevisiae deletion strains, locus YLR262C, strain YPT6 (second series), stronger effect = lower value",0.769 (active)
same,normalized growth,"S. cerevisiae deletion strains, locus YLR262C, strain YPT6, stronger effect = lower value",0.386 (active)
same,normalized growth,"S. cerevisiae deletion strains, locus YLR268W, strain sec22, stronger effect = lower value",0.854 (active)
same,normalized growth,"S. cerevisiae deletion strains, locus YLR320W, strain mms22, stronger effect = lower value",0.957
same,normalized growth,"S. cerevisiae deletion strains, locus YLR330W, strain CHS5, stronger effect = lower value",0.87 (active)
same,normalized growth,"S. cerevisiae deletion strains, locus YLR342W, strain FKS1 (second series), stronger effect = lower value",0.126 (active)
same,normalized growth,"S. cerevisiae deletion strains, locus YLR342W, strain FKS1, stronger effect = lower value",0.412 (active)
same,normalized growth,"S. cerevisiae deletion strains, locus YLR357W, strain rsc2, stronger effect = lower value",0.826 (active)
same,normalized growth,"S. cerevisiae deletion strains, locus YLR370C, strain arc18, stronger effect = lower value",0.877 (active)
same,normalized growth,"S. cerevisiae deletion strains, locus YLR371W, strain rom2, stronger effect = lower value",0.728 (active)
same,normalized growth,"S. cerevisiae deletion strains, locus YLR384C, strain iki3, stronger effect = lower value",1
same,normalized growth,"S. cerevisiae deletion strains, locus YLR418C, strain cdc73, stronger effect = lower value",0.28 (active)
same,normalized growth,"S. cerevisiae deletion strains, locus YML016C, strain PPZ1, stronger effect = lower value",0.625 (active)
same,normalized growth,"S. cerevisiae deletion strains, locus YML032C, strain rad52, stronger effect = lower value",0.868 (active)
same,normalized growth,"S. cerevisiae deletion strains, locus YML120C, strain ndi1, stronger effect = lower value",0.98
same,normalized growth,"S. cerevisiae deletion strains, locus YML124C, strain tub3, stronger effect = lower value",0.988
same,normalized growth,"S. cerevisiae deletion strains, locus YMR058W, strain fet3, stronger effect = lower value",0.891 (active)
same,normalized growth,"S. cerevisiae deletion strains, locus YMR078C, strain ctf18, stronger effect = lower value",1.02
same,normalized growth,"S. cerevisiae deletion strains, locus YMR125W, strain sto1, stronger effect = lower value",0.862 (active)
same,normalized growth,"S. cerevisiae deletion strains, locus YMR129W, stronger effect = lower value",0.961
same,normalized growth,"S. cerevisiae deletion strains, locus YMR205C, strain PFK2, stronger effect = lower value",0.692 (active)
same,normalized growth,"S. cerevisiae deletion strains, locus YMR223W, strain ubp8, stronger effect = lower value",0.723 (active)
same,normalized growth,"S. cerevisiae deletion strains, locus YMR231W, strain pep5, stronger effect = lower value",0.752 (active)
same,normalized growth,"S. cerevisiae deletion strains, locus YMR263W, strain SAP30, stronger effect = lower value",0.852 (active)
same,normalized growth,"S. cerevisiae deletion strains, locus YMR307W, strain GAS1, stronger effect = lower value",0.237 (active)
same,normalized growth,"S. cerevisiae deletion strains, locus YNL067W, strain RPL9B, stronger effect = lower value",0.663 (active)
same,normalized growth,"S. cerevisiae deletion strains, locus YNL071W, strain lat1, stronger effect = lower value",0.975
same,normalized growth,"S. cerevisiae deletion strains, locus YNL128W, strain TEP1, stronger effect = lower value",0.353 (active)
same,normalized growth,"S. cerevisiae deletion strains, locus YNL153C, strain GIM3, stronger effect = lower value",0.62 (active)
same,normalized growth,"S. cerevisiae deletion strains, locus YNL183C, strain NPR1, stronger effect = lower value",0.97
same,normalized growth,"S. cerevisiae deletion strains, locus YNL209W, strain ssb2, stronger effect = lower value",0.74 (active)
same,normalized growth,"S. cerevisiae deletion strains, locus YNL233W, strain BNI4, stronger effect = lower value",0.582 (active)
same,normalized growth,"S. cerevisiae deletion strains, locus YNL248C, strain rpa49, stronger effect = lower value",0.745 (active)
same,normalized growth,"S. cerevisiae deletion strains, locus YNL250W, strain rad50, stronger effect = lower value",0.986
same,normalized growth,"S. cerevisiae deletion strains, locus YNL271C, strain bni1, stronger effect = lower value",0.995
same,normalized growth,"S. cerevisiae deletion strains, locus YNL298W, strain CLA4, stronger effect = lower value",0.98
same,normalized growth,"S. cerevisiae deletion strains, locus YNL307C, strain MCK1, stronger effect = lower value",0.496 (active)
same,normalized growth,"S. cerevisiae deletion strains, locus YNL322C, strain KRE1 (second series), stronger effect = lower value",1.01
same,normalized growth,"S. cerevisiae deletion strains, locus YNL322C, strain KRE1, stronger effect = lower value",0.0901 (active)
same,normalized growth,"S. cerevisiae deletion strains, locus YNR049C, strain mso1, stronger effect = lower value",1
same,normalized growth,"S. cerevisiae deletion strains, locus YNR052C, strain pop2, stronger effect = lower value",0.448 (active)
same,normalized growth,"S. cerevisiae deletion strains, locus YOL006C, strain TOP1, stronger effect = lower value",0.0919 (active)
same,normalized growth,"S. cerevisiae deletion strains, locus YOL012C, strain htz1",2.18 [resistant] (active)
same,normalized growth,"S. cerevisiae deletion strains, locus YOL147C, strain pex11, stronger effect = lower value",0.884 (active)
same,normalized growth,"S. cerevisiae deletion strains, locus YOR001W, strain rrp6, stronger effect = lower value",0.891 (active)
same,normalized growth,"S. cerevisiae deletion strains, locus YOR061W, strain CKA2, stronger effect = lower value",0.624 (active)
same,normalized growth,"S. cerevisiae deletion strains, locus YOR069W, strain VPS5, stronger effect = lower value",0.973
same,normalized growth,"S. cerevisiae deletion strains, locus YOR070C, strain gyp1, stronger effect = lower value",0.775 (active)
same,normalized growth,"S. cerevisiae deletion strains, locus YOR080W, strain dia2, stronger effect = lower value",0.952
same,normalized growth,"S. cerevisiae deletion strains, locus YOR083W, strain WHI5, stronger effect = lower value",0.657 (active)
same,normalized growth,"S. cerevisiae deletion strains, locus YOR106W, strain vam3, stronger effect = lower value",0.345 (active)
same,normalized growth,"S. cerevisiae deletion strains, locus YOR136W, strain idh2, stronger effect = lower value",0.914 (active)
same,normalized growth,"S. cerevisiae deletion strains, locus YOR144C, strain elg1, stronger effect = lower value",1.01
same,normalized growth,"S. cerevisiae deletion strains, locus YOR184W, strain ser1, stronger effect = lower value",0.463 (active)
same,normalized growth,"S. cerevisiae deletion strains, locus YOR231W, strain MKK1, stronger effect = lower value",0.954
same,normalized growth,"S. cerevisiae deletion strains, locus YOR265W, strain rbl2, stronger effect = lower value",0.851 (active)
same,normalized growth,"S. cerevisiae deletion strains, locus YOR270C, strain vph1, stronger effect = lower value",0.354 (active)
same,normalized growth,"S. cerevisiae deletion strains, locus YOR290C, strain snf2, stronger effect = lower value",0.763 (active)
same,normalized growth,"S. cerevisiae deletion strains, locus YOR316C, strain cot1, stronger effect = lower value",0.993
same,normalized growth,"S. cerevisiae deletion strains, locus YPL051W, strain arl3, stronger effect = lower value",0.738 (active)
same,normalized growth,"S. cerevisiae deletion strains, locus YPL055C, strain LGE1, stronger effect = lower value",0.0822 (active)
same,normalized growth,"S. cerevisiae deletion strains, locus YPL078C, strain atp4, stronger effect = lower value",0.919
same,normalized growth,"S. cerevisiae deletion strains, locus YPL106C, strain sse1, stronger effect = lower value",0.873
same,normalized growth,"S. cerevisiae deletion strains, locus YPL240C, strain hsp82, stronger effect = lower value",0.942
same,normalized growth,"S. cerevisiae deletion strains, locus YPL241C, strain CIN2, stronger effect = lower value",0.652 (active)
same,normalized growth,"S. cerevisiae deletion strains, locus YPL256C, strain CLN2, stronger effect = lower value",0.947
same,normalized growth,"S. cerevisiae deletion strains, locus YPR119W, strain clb2, stronger effect = lower value",1.07
same,normalized growth,"S. cerevisiae deletion strains, locus YPR141C, strain kar3, stronger effect = lower value",0.986
same,normalized growth,"S. cerevisiae deletion strains, locus YPR163C, strain tif3, stronger effect = lower value",0.718 (active)
same,normalized growth,"S. cerevisiae deletion strains, locus YPR167C, strain met16, stronger effect = lower value",0.807 (active)
same,normalized growth,"S. cerevisiae deletion strains, strain wtn01, stronger effect = lower value",0.301 (active)
same,normalized growth,"S. cerevisiae strains, strain wild type, stronger effect = lower value",0.117 (active)
